In PubChem BioAssay (EPA / NIEHS) one finds outcome and AC50 data, which are given here for eleven compounds.

Results filed as inconclusive are left out. Active and inactive are the calls of the source. How the source made its calls: active means hit-call score of the fitted dose curve at least 0.9, where 1 is the maximum; inconclusive means response in the unintended direction; inactive means score below 0.9.

Ratio of Nucleoli Translocation and Cytoplasm, AR (gene 367), sequence (P10275 whole entry, looked up, the tested form may be a part): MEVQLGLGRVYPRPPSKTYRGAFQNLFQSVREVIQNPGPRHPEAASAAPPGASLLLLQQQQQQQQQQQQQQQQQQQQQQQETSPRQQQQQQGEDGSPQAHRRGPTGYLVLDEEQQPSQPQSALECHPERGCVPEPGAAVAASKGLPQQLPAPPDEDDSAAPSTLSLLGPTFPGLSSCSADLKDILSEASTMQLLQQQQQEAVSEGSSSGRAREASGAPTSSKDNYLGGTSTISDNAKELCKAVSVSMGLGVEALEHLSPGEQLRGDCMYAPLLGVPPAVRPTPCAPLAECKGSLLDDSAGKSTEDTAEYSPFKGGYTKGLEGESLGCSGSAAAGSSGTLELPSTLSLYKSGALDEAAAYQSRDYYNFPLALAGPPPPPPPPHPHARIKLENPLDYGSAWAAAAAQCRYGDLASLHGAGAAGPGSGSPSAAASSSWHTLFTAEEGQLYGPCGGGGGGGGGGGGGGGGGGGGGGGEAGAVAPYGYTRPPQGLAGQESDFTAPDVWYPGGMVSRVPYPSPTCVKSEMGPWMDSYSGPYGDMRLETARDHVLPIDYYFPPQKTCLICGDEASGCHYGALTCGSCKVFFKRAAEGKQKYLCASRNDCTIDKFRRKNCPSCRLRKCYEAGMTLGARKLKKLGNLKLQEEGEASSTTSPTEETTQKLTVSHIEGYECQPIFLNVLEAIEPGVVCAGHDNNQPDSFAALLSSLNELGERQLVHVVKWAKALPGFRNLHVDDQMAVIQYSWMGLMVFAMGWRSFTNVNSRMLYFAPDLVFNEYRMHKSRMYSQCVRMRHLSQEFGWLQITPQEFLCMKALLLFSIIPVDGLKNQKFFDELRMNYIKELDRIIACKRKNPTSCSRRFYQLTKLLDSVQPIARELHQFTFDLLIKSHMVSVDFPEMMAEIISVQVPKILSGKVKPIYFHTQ

This assay addresses Ratio of Nucleoli Translocation and Cytoplasm, AR (gene 367) (UniProt P10275). As to the kind of experiment: UPITT_HCI_U2OS_AR_TIF2_Nucleoli_Cytoplasm_Ratio_Antagonist: University of Pittsburgh U2OS Androgen Receptor-Transcriptional Intermediary Factor 2 (AR-TIF2) Antagonism High Content Imaging Assay for Ratio of Nucleoli Translocation and Cytoplasm (AID 2283999).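 Further: antagonists lower the DHT-driven ratio of nucleolar to cytoplasmic red signal.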 The source says: UPITT_AR_TIF2_PPIB is a cell-based, high-content imaging assay that uses U2OS, a human osteosarcoma cell line, expressing a human androgen receptor fused to red fluorescent protein and the coactivator TIF2 fused to green fluorescent protein. UPITT_HCI_U2OS_AR_TIF2_Nucleoli_Cytoplasm_Ratio_Antagonist is one of four assay components measured from the UPITT_AR_TIF2_PPIB assay. It is designed to make measurements of the ratio of red fluorescence localized in the nucleolar region of the cell nucleus to red fluorescence localized in the cytoplasm as detected with high-content fluorescent imaging.Data from the assay component UPITT_HCI_U2OS_AR_TIF2_Nucleoli_Cytoplasm_Ratio_Antagonist was analyzed into 1 assay endpoint. This assay endpoint, UPITT_HCI_U2OS_AR_TIF2_Nucleoli_Cytoplasm_Ratio_Antagonist, was analyzed in the positive analysis fitting direction relative to DHT as the baseline of activity. Using a type of binding reporter, measures of receptor for loss-of-signal activity can be used to understand the binding at the pathway-level as it relates to the gene AR.
Daughter plates containing 2 uL of 10 mM compounds in DMSO were prepared and replicated from the 384-well Library of Pharmacologically Active Compounds (LOPAC) master plates using the Bravo outfitted with a 384-well transfer head. Aluminum adhesive plate seals were applied with an Abgene Seal-IT 100 (Rochester, NY) plate sealer, and the plates were stored at -20 C in a Matrical MatriMinistore (Spokane, WA) automated compound storage and retrieval system. For screening, LOPAC daughter plates were withdrawn from -20C storage, thawed to ambient temperature, centrifuged 1-2 min at 50 g, and the plate seals were removed before the transfer of 98 uL of serum-free tissue culture medium (SFM) into wells using the BioTek Microflo liquid handler (BioTek, Winooski, VT) to generate a 200 uM intermediate stock concentration of library compounds (2.0% DMSO). The diluted compounds were mixed by repeated aspiration and dispensation using a 384-well P30 dispensing head on the Evolution P3 (EP3) liquid handling platform (PerkinElmer, Waltham, MA) and then 5 uL of diluted compounds was transferred to the wells of assay plates. In the LOPAC screen, compounds were individually tested at a final concentration of 20 uM (0.2% DMSO). After the diluted compounds had been transferred from the daughter plates to the primary HCS assay plates, aluminum adhesive plate seals were applied and the diluted daughter plates were stored frozen at -20C. To confirm active compounds identified in the primary screen, we withdrew the LOPAC daughter plates containing the 200 uM intermediate concentration of library compounds (2.0% DMSO) from -20C storage, thawed them to ambient temperature, centrifuged them for 1-2 min at 50 g, and removed the plate seals. A work list was generated to direct the Multiprobe Janus liquid handling platform (PerkinElmer) to cherry pick 75 uL from the wells of the diluted daughter plates that were flagged active in the primary screen and to reformat these into a 384-well plate hit confirmation daughter plate. Five microliters of primary HCS active compounds was then transferred into triplicate wells of assay plates using a 384-well P30 dispensing head on the Evolution P3 (EP3) liquid handling platform (PerkinElmer). […] Daughter plates containing 2 uL of the serially diluted compounds in DMSO were prepared and replicated from the 384-well serial dilution master plates using the Bravo outfitted with a 384-well transfer head. Aluminum adhesive plate seals were applied and plates were stored at -20C. For testing in the bioassays, daughter plates were withdrawn from -20C storage, thawed to ambient temperature, centrifuged for 1-2 min at 50 g, and the plate seals were removed before the transfer of 38 uL of SFM into wells using the BioTek Microflo liquid handler (BioTek) to generate an intermediate stock concentration of library compounds ranging from 1.95 to 500 uM (5.0% DMSO). […]
Consider `FC(F)(F)c1ccc(Cl)c(Cl)c1`, for which the outcome was inactive.

Turning to `CC(C)(C)c1cccc(O)c1`, the result was inactive.

`CCOc1ccc(NC(C)=O)cc1`: the result was inactive.

Regarding `CCO[Si](CC)(OCC)OCC`, the outcome was inactive.

`CC(CCO)CC(C)(C)C` (stereo unspecified): the outcome was inactive.

In the case of `COC(=O)c1cccc(C(=O)OC)c1`, the outcome was inactive.

For the compound `OC[C@H]1O[C@@H](O[C@H]2[C@H](O)[C@@H](O)[C@H](O)O[C@@H]2CO)[C@H](O)[C@@H](O)[C@H]1O`, the result was inactive.

As to `CCC(C)(C)C1CCC(=O)CC1`, the result was inactive.

As to `c1ccc2c(c1)-c1ccc3ccc4cccc5cc-2c1c3c45`, the result was inactive.

Consider `COc1cc(OC)c2ccc(=O)oc2c1`, for which the result was inactive.

Broadly, the AC50 is the concentration giving half of the maximal activity seen. As for `CCCCCCOc1ccc(O)cc1`, the AC50 was 90 µM (active).
